Experimental data reported in PubChem BioAssay (Tox21).
Records with an inconclusive call do not appear. Active and inactive are the calls of the source. Unless noted, calls follow the shape of the dose curve; as a rule, active = well fitted curve in the direction sought with a large enough effect in the repeat runs; inconclusive = weak or mixed curves; inactive = no such curve, though single readings can be large; an effect the other way counts as inactive or inconclusive.

Experiments:
[1] = A CellTox Green Cytotoxicity Assay to monitor cytotoxicity in HepG2 cells - 40 hour (AID 1224879); also: nearly all actives have a fitted effect of over 40% in size
Outline: (§1)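 Real-time cytotoxicity: fluorescence of a cell-impermeant cyanine dye binding DNA of dead HepG2 cells, measured repeatedly (0–40 h) during compound exposure at 37 C. Cells seeded 600/well with reagent, dosed after 5 h.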

[2] = qHTS RealTime-Glo MT Cell Viability Assay in HEK293 cells - 0 hour (AID 1224880); also: top concentration of the series differs between compounds; nearly all actives have a fitted effect of over 45% in size
Outline: (§2)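 Luminescence, which tracks viable cell number through reduction of the prosubstrate to a NanoLuc substrate, was read over continuous 37 C culture. Cells (600/well) were premixed with reagent and rested 5 h before 23 nL of compound in DMSO was pinned.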

[3] = A CellTox Green Cytotoxicity Assay to monitor cytotoxicity in HEK293 cells - 32 hour (AID 1224881); also: nearly all actives have a fitted effect of over 40% in size
Outline: (§3)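 Fluorescence from a DNA-binding dye excluded by viable cells was measured repeatedly in the same HEK293 wells (600 cells/well) during continuous compound exposure at 37 C. Each assay gives one read point: 0, 8, 16, 24, 32 or 40 h.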

[4] = A CellTox Green Cytotoxicity Assay to monitor cytotoxicity in HepG2 cells - 0 hour (AID 1224882); also: nearly all actives have a fitted effect of over 35% in size
Outline: as §1

[5] = A CellTox Green Cytotoxicity Assay to monitor cytotoxicity in HepG2 cells - 32 hour (AID 1224883); also: nearly all actives have a fitted effect of over 50% in size
Outline: as §1

[6] = A CellTox Green Cytotoxicity Assay to monitor cytotoxicity in HEK293 cells - 8 hour (AID 1224884); also: nearly all actives have a fitted effect of over 35% in size
Outline: as §3

[7] = qHTS RealTime-Glo MT Cell Viability Assay in HepG2 cells - 16 hour (AID 1224885); also: nearly all actives have a fitted effect of over 50% in size
Outline: (§4)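 HepG2 suspension premixed with RealTime-Glo reagents is plated at 600 cells per well and left 5 h at 37 C/5% CO2. Compounds in DMSO then go in, and bioluminescence reflecting viable cell number is recorded over 40 h.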

[8] = qHTS RealTime-Glo MT Cell Viability Assay in HEK293 cells - 24 hour (AID 1224886); also: top concentration of the series differs between compounds; nearly all actives have a fitted effect of over 50% in size
Outline: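 Reads taken at 0, 8, 16, 24, 32 and 40 h from the same wells. HEK293 cells (600/well) carried RealTime-Glo reagents from seeding, with compound added after a 5 h settle at 37 C.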

[9] = qHTS RealTime-Glo MT Cell Viability Assay in HEK293 cells - 8 hour (AID 1224887); also: top concentration of the series differs between compounds; nearly all actives have a fitted effect of over 50% in size
Outline: as §2

[10] = A CellTox Green Cytotoxicity Assay to monitor cytotoxicity in HEK293 cells - 16 hour (AID 1224888); also: nearly all actives have a fitted effect of over 35% in size
Outline: as §3

[11] = qHTS RealTime-Glo MT Cell Viability Assay in HepG2 cells - 0 hour (AID 1224889); also: nearly all actives have a fitted effect of over 50% in size
Outline: as §4

[12] = A CellTox Green Cytotoxicity Assay to monitor cytotoxicity in HepG2 cells - 8 hour (AID 1224890); also: nearly all actives have a fitted effect of over 45% in size
Outline: as §1

[13] = qHTS assay to identify small molecule antagonists of the estrogen receptor alpha (ER-alpha) signaling pathway using the BG1 cell line in the presence of 0.1 nM 17-beta-estradiol - cell viability counter screen (AID 1259241); also: nearly all actives have a fitted effect of over 40% in size
Outline: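 Following 5 days in phenol red-free medium with charcoal-stripped serum, VM7Luc4E2 cells received test compounds alongside 0.1 nM 17beta-estradiol (final) at 37C for 22 hr. Live cells were then quantified via protease-substrate fluorescence.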

[14] = qHTS assay to identify small molecule antagonists of the androgen receptor (AR) signaling pathway using the MDA cell line in the presence of 0.5 nM R1881 - cell viability counter screen (AID 1259242); also: nearly all actives have a fitted effect of over 45% in size
Outline: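 Live-cell protease activity was measured by CellTiter-Fluor fluorescence after 30 min. Before that, MDA-kb2 MMTV-luciferase cells had 16 hr at 37C without CO2, exposed to test compounds and 0.5 nM R1881 final.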

[15] = qHTS assay to identify small molecule HDAC inhibitors (AID 1259364); also: top concentration of the series differs between compounds; nearly all actives have a fitted effect of over 45% in size
Outline: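 Luminescence read after 30 min room-temperature HDAC-Glo incubation measures cellular class I/II HDAC activity. Compounds were applied for 2 hr at 37 C to HCT-116 wild-type cells seeded the day before.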

[16] = biological target: Estrogen receptor (Homo sapiens) (UniProt P03372); assay: qHTS assay to identify small molecule antagonists of the estrogen receptor alpha (ER-alpha) signaling pathway using the BG1 cell line in the presence of 0.1 nM 17-beta-estradiol (AID 1259244); also: nearly all actives have a fitted effect of over 50% in size
Outline: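 Luciferase luminescence (ONE-Glo, 30 min at room temperature) was read after 22 hr at 37C exposure to compounds plus 17beta-estradiol at 0.1 nM final. Cells were VM7Luc4E2 with endogenous ER-alpha and an ERE-driven luciferase, pre-cultured 5 days in hormone-depleted medium.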

[17] = qHTS assay to identify small molecule HDAC inhibitors - cell viability counter screen (AID 1259365)
Outline: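 HCT-116 wild-type, overnight attachment; 2hr drug exposure, 37C; CellTiter-Glo luminescent ATP readout after 30min RT.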

[18] = qHTS assay to identify small molecule phospholipidosis (PLD) inducers (AID 1259344; active = well fitted curve in the direction sought with a large enough effect; an effect the other way counts as inactive or inconclusive)
Outline: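 Image-based: LipidTOX Red pit count/intensity per well and per cell; HepG2, 24 h compound at 37 C, PFA fixation, Hoechst counterstain.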
% is scaled to controls: 0 for no effect and ±100 for the full control effect.

Chain of Estrogen receptor (Homo sapiens) (P03372 whole entry, looked up): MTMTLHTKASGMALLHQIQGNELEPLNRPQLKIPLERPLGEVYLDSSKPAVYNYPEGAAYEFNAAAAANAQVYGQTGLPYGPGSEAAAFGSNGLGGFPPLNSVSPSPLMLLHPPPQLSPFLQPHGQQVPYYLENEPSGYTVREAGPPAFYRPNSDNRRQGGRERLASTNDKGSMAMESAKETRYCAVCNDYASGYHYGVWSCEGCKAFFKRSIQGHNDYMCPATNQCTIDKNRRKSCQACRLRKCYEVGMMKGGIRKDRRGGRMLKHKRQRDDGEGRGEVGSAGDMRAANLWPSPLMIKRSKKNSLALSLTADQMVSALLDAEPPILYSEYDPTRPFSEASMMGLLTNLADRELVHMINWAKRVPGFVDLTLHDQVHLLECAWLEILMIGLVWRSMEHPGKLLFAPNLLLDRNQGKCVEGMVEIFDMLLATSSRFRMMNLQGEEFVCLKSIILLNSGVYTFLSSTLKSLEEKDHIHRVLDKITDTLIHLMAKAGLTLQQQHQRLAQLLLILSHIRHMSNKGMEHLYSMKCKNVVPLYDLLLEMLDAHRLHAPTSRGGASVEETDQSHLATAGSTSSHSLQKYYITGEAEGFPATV

CCCC(=O)OC
inactive: Potency [1] | Potency [2] | Potency [3] | Potency [4] | Potency [5] | Potency [6] | outcome [7] | outcome [8] | outcome [9] | Potency [10] | Potency [11] | Potency [12] | outcome [13] | outcome [14] | Potency [15]

O=C(O)Cc1c(Cl)ccc(Cl)c1Cl
inactive: Potency [1] | Potency [2] | Potency [3] | Potency [4] | Potency [5] | Potency [6] | outcome [7] | outcome [8] | outcome [9] | Potency [10] | Potency [11] | Potency [12] | outcome [13] | outcome [14] | outcome [16] | Potency [15] | outcome [17]

CCO[Si](CC(C)C)(OCC)OCC
inactive: Potency [2] | Potency [3] | Potency [4] | Potency [6] | outcome [7] | outcome [8] | outcome [9] | Potency [10] | Potency [11] | Potency [12] | outcome [13] | Potency [15] | outcome [17]

C=CCON/C(CCC)=C1\C(=O)CC(C)(C)C(C(=O)OC)=C1O
inactive: Potency [2] | Potency [3] | Potency [4] | Potency [6] | outcome [7] | outcome [8] | outcome [9] | Potency [10] | Potency [11] | Potency [12] | outcome [13] | outcome [14] | Potency [15] | outcome [17]

C[Si](C)(C)O[Si](O)(O)O
inactive: Potency [1] | Potency [2] | Potency [3] | Potency [4] | Potency [5] | Potency [6] | outcome [7] | outcome [9] | Potency [10] | Potency [11] | Potency [12] | outcome [13] | outcome [14] | Potency [15] | outcome [17]

O=C(O)CCC(=O)Nc1ccc(S(=O)(=O)Nc2nccs2)cc1
inactive: Potency [2] | Potency [3] | Potency [4] | Potency [6] | outcome [7] | outcome [8] | outcome [9] | Potency [10] | Potency [11] | outcome [13] | outcome [14] | Potency [18]

N=C(N)N1CCc2ccccc2C1
inactive: cytotoxicity increase [1] -14.4% [at 6.97 µM] | activity change, negative = cytotoxicity [2] -0.804% [at 6.97 µM] | cytotoxicity increase [3] -11.6% [at 6.97 µM] | cytotoxicity increase [5] -12.5% [at 6.97 µM] | cytotoxicity increase [6] -15.6% [at 6.97 µM] | activity change, negative = cytotoxic [7] 0.556% [at 6.97 µM] | activity change, negative = cytotoxicity [8] 2.27% [at 6.97 µM] | activity change, negative = cytotoxicity [9] 2.38% [at 6.97 µM] | activity change [10] -13.7% [at 6.97 µM, active compounds read high] | activity change, negative = cytotoxicity [11] -7.09% [at 6.97 µM] | cytotoxicity increase [12] -13.8% [at 6.97 µM] | activity change, negative = cytotoxicity [13] 9.23% [at 8.39 µM] | viability change, negative = cytotoxic [14] -5.28% [at 8.39 µM] | Potency [18] | activity change, negative = inhibition [15] 3.09% [at 8.39 µM]

Cc1cc(C)c(C)c(C)c1
inactive: Potency [1] | Potency [2] | Potency [3] | Potency [4] | Potency [5] | Potency [6] | outcome [7] | outcome [8] | outcome [9] | Potency [10] | Potency [11] | Potency [12] | outcome [13] | outcome [14] | outcome [16] | Potency [15]

O=C1Nc2ccccc2C1=O
inactive: Potency [1] | Potency [2] | Potency [3] | Potency [4] | Potency [5] | Potency [6] | outcome [7] | Potency [10] | Potency [11] | Potency [12] | outcome [13] | outcome [14] | Potency [15] | outcome [17]

CNCCc1ccccn1
inactive: Potency [1] | Potency [2] | Potency [3] | Potency [4] | Potency [5] | Potency [6] | outcome [7] | outcome [8] | outcome [9] | Potency [10] | Potency [11] | Potency [12] | outcome [13] | outcome [14] | Potency [18] | Potency [15] | outcome [17]

CCCCCCC(=O)c1ccccc1
inactive: Potency [1] | Potency [2] | Potency [3] | Potency [4] | Potency [5] | Potency [6] | outcome [7] | outcome [8] | outcome [9] | Potency [10] | Potency [11] | Potency [12] | outcome [13] | Potency [15] | outcome [17]

COC(=O)/C=C(\C)CCC=C(C)C
inactive: Potency [1] | Potency [2] | Potency [3] | Potency [4] | Potency [5] | Potency [6] | outcome [7] | outcome [8] | outcome [9] | Potency [10] | Potency [11] | Potency [12] | outcome [13] | outcome [14] | outcome [16] | Potency [15] | outcome [17]
